Experimental data from PubChem BioAssay AID2528 (National Center for Advancing Translational Sciences (NCATS), 2010).
“And” between values parts separate entries of the source, which are not always exact repeats. Equal entries are not always repeated. Hit rate of the full screen: of about 350,000 compounds, about 700 (0.2%) were called active. A call without a number means that no potency is given here. This is one part of a sample in which actives are shown more often than they occur. Unmarked numbers belong to inactive results. Calls come from the whole dose curve; as a rule, active = well fitted inhibition curve with a large enough effect; inconclusive = small, poorly fitted or top-dose-only effect; inactive = flat fitted curve, though single readings scatter.

The compounds below were run against RecQ-like DNA helicase BLM (Homo sapiens) (UniProt P54132) (assay: qHTS Assay for Inhibitors of Bloom's syndrome helicase (BLM)). Conditions: recombinant BLM DNA unwinding, fluorescence dequenching; series mostly up to 56.1 µM.
Note: nearly all actives have a fitted effect of over 35% in size.
Potency is the fitted concentration of half-maximal effect.

RecQ-like DNA helicase BLM (Homo sapiens), sequence (P54132 whole entry, looked up): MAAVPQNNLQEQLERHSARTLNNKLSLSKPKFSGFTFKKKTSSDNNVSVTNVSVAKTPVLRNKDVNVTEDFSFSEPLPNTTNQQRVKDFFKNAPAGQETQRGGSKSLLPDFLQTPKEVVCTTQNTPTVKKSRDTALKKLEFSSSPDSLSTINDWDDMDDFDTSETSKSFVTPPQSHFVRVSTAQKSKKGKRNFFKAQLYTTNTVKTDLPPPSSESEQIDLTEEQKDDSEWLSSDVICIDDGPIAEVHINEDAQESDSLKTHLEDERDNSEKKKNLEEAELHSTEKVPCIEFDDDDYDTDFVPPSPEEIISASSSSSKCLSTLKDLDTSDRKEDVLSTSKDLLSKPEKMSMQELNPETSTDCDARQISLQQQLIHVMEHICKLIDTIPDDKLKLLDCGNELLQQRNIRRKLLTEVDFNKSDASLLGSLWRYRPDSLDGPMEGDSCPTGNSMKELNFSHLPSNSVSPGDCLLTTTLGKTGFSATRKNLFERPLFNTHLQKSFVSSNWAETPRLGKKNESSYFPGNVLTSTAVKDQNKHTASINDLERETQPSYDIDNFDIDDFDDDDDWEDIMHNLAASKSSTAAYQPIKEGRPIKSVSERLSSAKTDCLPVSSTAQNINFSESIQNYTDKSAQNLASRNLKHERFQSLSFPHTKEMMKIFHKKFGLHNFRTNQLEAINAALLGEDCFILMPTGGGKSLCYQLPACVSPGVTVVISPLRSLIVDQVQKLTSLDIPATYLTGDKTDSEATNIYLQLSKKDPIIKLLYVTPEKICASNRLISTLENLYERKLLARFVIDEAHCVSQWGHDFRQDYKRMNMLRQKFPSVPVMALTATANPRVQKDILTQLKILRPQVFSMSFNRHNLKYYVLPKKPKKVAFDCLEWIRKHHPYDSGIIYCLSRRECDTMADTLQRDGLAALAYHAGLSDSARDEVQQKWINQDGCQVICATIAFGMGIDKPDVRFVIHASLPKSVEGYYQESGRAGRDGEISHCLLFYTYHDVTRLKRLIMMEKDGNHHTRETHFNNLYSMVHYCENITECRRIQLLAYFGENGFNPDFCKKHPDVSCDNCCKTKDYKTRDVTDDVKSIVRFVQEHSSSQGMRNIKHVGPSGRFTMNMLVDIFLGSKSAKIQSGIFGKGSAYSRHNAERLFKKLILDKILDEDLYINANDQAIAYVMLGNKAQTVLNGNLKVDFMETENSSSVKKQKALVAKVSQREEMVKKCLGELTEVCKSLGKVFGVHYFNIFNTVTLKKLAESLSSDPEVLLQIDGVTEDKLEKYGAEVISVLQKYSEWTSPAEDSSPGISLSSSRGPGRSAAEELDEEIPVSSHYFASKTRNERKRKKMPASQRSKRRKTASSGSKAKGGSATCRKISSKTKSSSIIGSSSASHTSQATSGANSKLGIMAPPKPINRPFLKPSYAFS

Compound | Potency | activity change, negative = inhibition
N#Cc1c(N2CCCCC2)nc(N)c2c(N)nc(SCC(=O)O)cc12 | 28.2 µM (active) | 
C/C=C(\C)C(=O)OC1C(OC(=O)C2(C)OC2C)c2cc3ccc(=O)oc3cc2OC1(C)C (stereo not drawn) | inactive | 
CCC(C)[C@@H](N)C(=O)O (stereo partly drawn) | inactive | 
COc1ccc(OCCCn2c(C3CC(=O)N(c4ccc(F)cc4)C3)nc3ccccc32)cc1 (stereo not drawn) | inactive | 
COC(=O)[C@@H]1CC2=CC(=O)CC[C@]2(C)[C@@]23O[C@@H]2C[C@@]2(C)[C@@H](CC[C@@]24CCC(=O)O4)[C@H]13 | inactive | 
Cc1cc(N(C)C)nc(Cl)n1 | inactive | 
Cn1c(COc2ccc(Cl)cc2)nc2ccccc2c1=O | inactive | 
CCCNC(=O)c1c(N)n(-c2ccc(S(N)(=O)=O)cc2)c2nc3ccccc3nc12 | 20 µM (active) | 
O=C(c1ccco1)N1CCC[C@@]2(CCN(c3ccccc3)C2)C1 | inactive | 
COC1[C@H](OC(N)=O)C(O)[C@H](Oc2ccc3c(O)c(NC(=O)c4ccc(O)c(CC=C(C)C)c4)c(=O)oc3c2C)OC1(C)C (stereo partly drawn) | inactive | 
COc1ccc(OC)c2sc(N3CCN(C(=O)C4COc5ccccc5O4)CC3)nc12 (stereo not drawn) | inactive | 
COc1ccc(Nc2ncc3c(n2)CCN(C(=O)OC(C)(C)C)C3)cc1 | inactive | 
CCN1CC=C2C(C#N)=C(N)C(C#N)(C#N)[C@H](c3ccoc3)[C@H]2C1 | 28.2 µM (active) | 
COC(=O)c1ccc2c(c1)N(CC(=O)Nc1ccc(C)c(C)c1)C(=O)c1ccccc1S2 | inactive | 
COc1cccc(-c2cc(NCCc3c[nH]c4ccc(OC)cc34)ncn2)c1 | inactive | 
CN(C(=O)COC(=O)c1cc(-c2ccco2)nc2ccccc12)C1CCS(=O)(=O)C1 (stereo not drawn) | 3.16 µM (active) | 
CCC(C)NC(=O)c1c(N)n(/N=C/c2cccs2)c2nc3ccccc3nc12 (stereo not drawn) | inactive | 
COc1ccc(NC(=O)CSc2nc(NS(=O)(=O)c3ccc(C)cc3)cc(=O)[nH]2)cc1 | 22.4 µM (active) | 
COc1ccc(/C=C2/SC(=O)N(CCCCCC(=O)Nc3ccccc3C(=O)O)C2=S)cc1 | inactive | 
CCCC[C@@H]1C[C@H]1C(NC(=O)c1ccco1)c1ccc(C(=O)OC)cc1 (stereo partly drawn) | inactive | 
CN1CCCC1CCO[C@@](C)(c1ccccc1)c1ccc(Cl)cc1 (stereo partly drawn) | inactive | 
O=C(Nc1cccc(F)c1)N1CCC2(CC1)CCN(S(=O)(=O)c1ccccc1)CC2 | inactive | 

Compound | Potency | activity change, negative = inhibition
CO[C@H]1COC(=O)[C@@H](C)NC(=O)C/C=C\[C@@H](C)[C@H](OC)COC(=O)C/C=C\[C@@H]1C |  | 0.711% [at 12.4 µM]
C/C(CCN1CCCCc2nc(C)c(C)cc21)=N\O[C@@H](C)c1cn([C@@H]2COC[C@@H]2O)nn1 |  | 3.53% [at 12.4 µM]
C=CC1=C2C=C(C3CC3)N(C(CO)CO)C=C2C(=O)C(C)(OC(=O)c2ccco2)C1=O (stereo not drawn) |  | -12.4% [at 12.4 µM]
Cc1[nH]c2ccccc2c1C(c1ccccc1)c1cccs1 (stereo not drawn) | inactive | 
Cc1nc([N+](=O)[O-])cn1CC(=O)Nc1ccc2c(c1)OCO2 | inactive | 
CCCc1nc2c(c(=O)c3ccccc3n2C)c(=O)n1C1CCCCCC1 | inactive | 
COc1ccccc1CNc1cc(-c2ccccc2CN(C)C)ncn1 | inactive | 
CN=C1S/C(=C\c2ccc(Sc3ccc(Cl)cc3)o2)C(=O)N1C | inactive | 
O=C(Nc1cccc(C(F)(F)F)c1)c1cc(Br)cc(Br)c1O | inactive | 
O=C(N/N=C/c1ccco1)c1csc2c1CCCC2 | inactive | 
CC(=O)OCC(=O)C1CCC2C3CCC4=CC(=O)CC[C@@]4(C)C3CC[C@]12C (stereo partly drawn) | inactive | 
O=C(c1cc(-c2ccc(Cl)cc2)on1)N1CCN(c2ccccc2)CC1 | inactive | 
Cc1ccc(/C=C(\C#N)C(=O)Nc2cccc3ncccc23)o1 | 7.94 µM (active) | 
Cn1c2ccccc2c(=O)c2c(=O)n(Cc3ccco3)c(COc3ccccc3)nc21 | 8.91 µM (active) | 
Cc1c(CCNC(=O)c2ccc(C(F)(F)F)cc2)sc2nc(-c3ccc(F)cc3)nn12 | inactive | 
C[C@H]1Cc2c(-c3ccccc3)nc3c(c2CO1)CN(S(=O)(=O)c1ccc(Cl)c2nonc12)CC3 |  | -0.0157% [at 12.4 µM]
COc1ccc(-c2nc3c(c(SCC(=O)Nc4ccc(C(=O)O)cc4)n2)Cc2ccccc2O3)cc1 | 7.08 µM (active) | 
COc1cc(NS(=O)(=O)c2ccc3c(c2)OCC(C(=O)N2CCCC2)O3)cc(OC)c1 (stereo not drawn) | inactive | 
CC(C)(O)CCC(O)[C@@](C)(O)C1CC[C@]2(O)C3=CC(=O)C4CC(O)C(O)C[C@]4(C)C3CC[C@]12C (stereo partly drawn) | inactive | 
COC(=O)C1=C(C(=O)OC)[C@@H]2N(Cc3ccccc3)c3ccccc3[C@@]23C[C@@H](C(=O)OC)N(S(=O)(=O)c2ccc(C(F)(F)F)cc2)C3=N1 |  | 0.18% [at 12.4 µM]
CCCC[C@H]1C(=O)N(c2ccccc2)N(c2ccc(O)cc2)C1=O |  | 2.14% [at 21.4 µM]
CS(=O)(=O)N1CCC2(CC1)CN(Cc1ccccc1)C2 | inactive | 

Compound | Potency | activity change, negative = inhibition
COc1ccc2c(-c3ccccc3)cc(SCC(=O)N(C)C3CCS(=O)(=O)C3)nc2c1 (stereo not drawn) | inactive | 
COc1cccc(-c2cc(=O)c3cc(NC(=O)c4ccc(C)cc4)ccc3[nH]2)c1 | inactive | 
O=c1c(CCc2ccccc2)nc2cncnc2n1C1CC1 | inactive | 
c1ccc(CSc2nnc(-c3ccco3)c(-c3ccco3)n2)cc1 | 14.1 µM (active) | 
O=C(NCc1cccs1)c1cc(-c2ccccn2)nc2ccc(Br)cc12 | inactive | 
CO[C@H]1COC(=O)[C@@H](OCc2ccccc2)/C=C\[C@H](C)[C@@H](OC)COC(=O)[C@H](OCc2ccccc2)/C=C\[C@@H]1C |  | 6.6% [at 12.4 µM]
CC(=O)OCC1OC(C#CCCCc2ccccc2)C=CC1OC(C)=O (stereo not drawn) |  | -2.87% [at 12.4 µM] and 2.33% [at 12.4 µM]
CCOC(=O)C1=NO[C@@]2(C=C(Br)C(=O)[C@H]3O[C@H]32)C1 | inactive | 
CCC[C@@H]1C[C@@]1(CCC)C(NS(=O)(=O)c1cccc2cccnc12)c1ccc(Cl)cc1 (stereo partly drawn) | inactive | 
O=C(NC1CC(=O)N(c2ccc(F)cc2)C1)c1ccc(S(=O)(=O)N2CCCC2)cc1 (stereo not drawn) | inactive | 
Cc1noc(C)c1-c1ccc2ncnc(NCc3ccc4[nH]ccc4c3)c2c1 | inactive | 
Cc1c(S(=O)(=O)O)oc2c1C(=O)C(=O)c1c-2ccc2c1CCCC2(C)C | 31.6 µM (active) | 
O=C(NCc1ccccn1)c1ccc2nc(-c3ccco3)c(-c3ccco3)nc2c1 | 8.91 µM (active) | 
CN(C)c1cccc(C(=O)Nc2nc3ccc(S(=O)(=O)NC(C)(C)C)cc3s2)c1 | inactive | 
O=S(O)S(=O)(=O)O | inactive | 
Cc1ccc(-c2cc(C(F)(F)F)c(C#N)c(SCC(=O)Nc3ccccc3)n2)cc1 | inactive | 
O=C1CN(Cc2ccccc2)S(=O)(=O)c2ccccc21 | inactive | 
CNc1nc(Nc2ccc(C)c(Cl)c2)nc(N)c1[N+](=O)[O-] | inactive | 
N#Cc1cccc(CS(=O)(=O)c2nnnn2-c2cc(C(F)(F)F)cc(C(F)(F)F)c2)c1 | inactive | 
COC(=O)c1ccc(C(NC(=O)OCc2ccccc2)/C(C)=C/[C@@H](C)C(=O)NCc2cc(C)on2)cc1 (stereo partly drawn) | inactive | 
COC(=O)[C@H]1C[C@@H]1[C@H](NC(=O)Oc1ccc(F)cc1)c1ccccc1 | inactive | 
O=C1/C(=C\c2ccccc2Cl)SC(=S)N1CCC(=O)N1CCCc2ccccc21 | inactive | 

Compound | Potency | activity change, negative = inhibition
COc1cccc([C@@H]2Oc3ccc(Br)cc3C(=O)[C@H]2OC(=O)NCCc2ccc(OC)c(OC)c2)c1 | inactive | 
COc1ccccc1CNC(=O)C(=O)NCC(c1cccs1)S(=O)(=O)c1cccs1 (stereo not drawn) | inactive | 
O=C(N/N=C/C=C/c1ccco1)c1cccs1 | 22.4 µM (active) | 
Cc1cc2nc(NC(=O)c3ccc(S(=O)(=O)N4CCOCC4)cc3)sc2cc1C | inactive | 
C#CCCCCCCCCCCCCCCCC(=O)O | inactive | 
O=C(NCc1ccccc1)c1cc(-c2cccc(Cl)c2)on1 | inactive | 
CN(c1ccccc1)c1nc(N)c([N+](=O)[O-])c(NCc2ccco2)n1 | inactive | 
O=C(N/N=C/c1ccco1)c1ccc(NC(=O)C2CC2)cc1 | inactive | 
CCOC(=O)C1CCCN(C(=O)Cn2ncc3c(C)n(Cc4ccc(F)cc4)c(C)c3c2=O)C1 (stereo not drawn) | inactive | 
OCCC(O)CO (stereo not drawn) | inactive | 
C/C=C1\C2C=C(C)CC1(N)c1ccc(=O)[nH]c1C2 (stereo not drawn) | inactive | 
Nc1ccc2nc3c(=O)[nH]c(=S)[nH]c3nc2c1 | 2.82 µM (active) | 
COc1ccc2c(c1)O[C@@H](c1ccc3c(c1)OCO3)[C@H](OC(=O)NCc1ccco1)C2=O | inactive | 
CCCCS(=O)(=O)N1C2=NC(C(=O)OC)=C(C(=O)OC)[C@@H]3N(Cc4ccccc4)c4ccccc4[C@]23C[C@H]1C(=O)OC |  | -0.97% [at 12.4 µM]
CCCn1c(C)nc2c(NCCCCN(CC)CC)nc(C)nc21 | inactive | 
COC(=O)[C@@]1(Cc2ccc(OC)cc2)[C@H]2c3cc(C(=O)N4CCCC4)n(Cc4ccc(C(F)(F)F)nc4)c3C[C@H]2CN1C(=O)c1ccccc1 | inactive | 
Clc1ccc(C(Cn2ccnc2)OCc2ccsc2Cl)c(Cl)c1 (stereo not drawn) | inactive | 
O=C(c1cc2ccccc2s1)N1CCN(c2ccccn2)CC1 | inactive | 
C=CCOC(=O)C(C(C)=O)C(NC(=O)OC)c1ccccc1 (stereo not drawn) |  | -4.39% [at 12.4 µM]
Cc1ccc(C(=O)O)cc1-c1ccc(/C=C2\SC(=O)N(CC(=O)Nc3ccc4c(c3)OCO4)C2=O)o1 | 25.1 µM (active) | 
CCCCC/C=C\C/C=C\C/C=C\CCCCC(=O)NCC(=O)O | inactive | 
CCOc1ccc(OCC)c(NC(=O)CN(c2ccc(C)cc2)S(=O)(=O)c2c(C)n[nH]c2C)c1 | inactive | 
